GIRK2 activator = Activates human GIRK2-containing potassium channels; HEK293 GIRK2/NPY4 cells, thallium flux fluorescence; activation (% efficacy), % for hits at 75 µM; P48051; 34,000 tested, under 10 active; AID 1259324;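 active = primary screen hit, no activity in plain HEK293 cells, and in GIRK2-only cells above 5% efficacy rising with concentration; inactive = the rest, including fluorescent compounds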;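 note: efficacy is normalized control-subtracted fluorescence 15 s after thallium addition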
Target sequence (P48051 whole entry, looked up): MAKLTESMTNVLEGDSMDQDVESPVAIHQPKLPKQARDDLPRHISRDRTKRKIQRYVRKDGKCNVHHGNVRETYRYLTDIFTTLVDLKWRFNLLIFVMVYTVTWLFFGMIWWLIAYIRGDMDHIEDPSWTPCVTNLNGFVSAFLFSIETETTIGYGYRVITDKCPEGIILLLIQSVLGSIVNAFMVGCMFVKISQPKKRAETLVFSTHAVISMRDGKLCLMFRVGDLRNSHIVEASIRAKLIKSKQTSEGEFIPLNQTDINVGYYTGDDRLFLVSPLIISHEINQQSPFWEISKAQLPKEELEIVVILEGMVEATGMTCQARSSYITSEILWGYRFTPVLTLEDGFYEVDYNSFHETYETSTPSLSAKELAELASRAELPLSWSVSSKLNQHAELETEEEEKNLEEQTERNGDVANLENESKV
GluA2 TARP mod = modulates AMPAR-stargazin complexes | HEK293 GluA2+stargazin, membrane potential dye (FDSS), glutamate EC50; hits were called plate by plate, in both directions | 3.5% of 40,000 active | calls only at 30 µM | O88602+P19491;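 active = any of four per-well response measures lying three or more SD from its plate-wide compound average, in either direction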
Large screens that a line does not name were inactive. The sample as a whole holds a higher share of hits than the screen did.

CCC(=O)OCCN1C(=O)c2cccc3c(N4CCCCC4)ccc(c23)C1=O	GluA2 TARP mod active (no result: GIRK2 activator)
CCOc1ccc(NC(=O)Cn2cc(OC)c(=O)cc2CSc2nc(C)cs2)cc1	none
Cc1cc(C(=O)Nc2cccc(N3CCCC3=O)c2)ccc1[N+](=O)[O-]	GluA2 TARP mod active
Cc1cccc(NC(=O)C(=O)NN2CCN(C)CC2)c1C	none (no result: GIRK2 activator)
COc1ccc(S(=O)(=O)N2CCCCC2CC(=O)NCc2ccccc2Cl)cc1 (stereo not drawn)	GluA2 TARP mod active (no result: GIRK2 activator)
Cc1cnc2c(c1SCC(=O)N1CCN(c3ccccc3)CC1)c(=O)n(C)c(=O)n2C	GluA2 TARP mod active
COc1ccc(NC(=O)Cn2cc(-c3ccc(OC)cc3)c(N(C)C)n2)cc1	none
COc1ccc(Cl)cc1S(=O)(=O)NCC1CCN(C(=O)Nc2ccc(F)cc2)CC1	GluA2 TARP mod active
O=C(c1cccc(Cl)c1)N1CCN(c2cc(-n3ccnc3)ncn2)CC1	none
CCn1nc(C(=O)N=c2sc3cc(OC)ccc3n2CCSC)cc1C	none (no result: GluA2 TARP mod)
COc1ccc(OC)c(NC(=O)CS(=O)(=O)c2ccc(Cl)s2)c1	none
COc1cc(C(=O)Nc2cccc(N3CCCCC3=O)c2)c([N+](=O)[O-])cc1OC	none
Cn1cccc1C(CNS(=O)(=O)c1ccc(F)cc1)N1CCCCCC1 (stereo not drawn)	none
Brc1cccc(-c2nnc3sc(-c4cccnc4)nn23)c1	GluA2 TARP mod active
COc1ccc(S(=O)(=O)NCC(c2ccsc2)N(C)C)cc1Cl (stereo not drawn)	none
COc1ccccc1-c1nnc(NC(=O)c2ccccc2)o1	none (no result: GIRK2 activator)
CSc1ccccc1NC(=O)c1cc2n(n1)C(C(F)(F)F)CC(c1ccco1)N2 (stereo not drawn)	none (no result: GIRK2 activator)
O=C(c1ccc2c(c1)OCCO2)N(CCCn1ccnc1)c1nc2c(F)cccc2s1	none
Cc1ccc(OCC(O)Cn2c(N3CCCC3)nc3c2c(=O)n(C)c(=O)n3C)cc1C (stereo not drawn)	none (no result: GIRK2 activator)
COc1ccccc1OCC(O)CN1CC(C)CC(C)C1 (stereo not drawn)	none
COC(=O)c1ccc(C(=O)Nc2sc3c(c2-c2nc4ccccc4s2)CCN(C(C)C)C3)cc1	none (no result: GIRK2 activator)
O=S(=O)(Nc1cccc(C(F)(F)F)c1)c1c(Cl)cccc1Cl	GluA2 TARP mod active
CC(C)(C)c1ccc(C(=O)N2CCC3(CC2)CC(=O)c2ccccc2O3)cc1	none (no result: GIRK2 activator)
O=C(NCCn1nc(-c2ccco2)ccc1=O)C(=O)Nc1nccs1	none
Cn1c(=O)c2cc(C(=O)NCCCCO)sc2n(C)c1=O	GluA2 TARP mod active
CCCc1ccc(C(=O)NCc2ccsc2)cc1	none
COc1ccc2nc(N3CCN(C(=O)CN(C)S(C)(=O)=O)CC3)sc2c1	none
CCOc1ccccc1NC(=O)/C=C/c1ccc(OC)c(OC)c1	none (no result: GIRK2 activator)
COc1ccc(S(=O)(=O)NCCOc2ccc(-c3ccc(F)cc3)nn2)cc1F	GluA2 TARP mod active
CCCCN(C(=O)c1cc2c(=O)n(C)c(=O)n(C)c2s1)c1ccccc1	GluA2 TARP mod active
COc1ccc2nc(N(CCN3CCOCC3)C(=O)c3ccc(Br)s3)sc2c1	GluA2 TARP mod active (no result: GIRK2 activator)
COc1ccc(N2C(=O)CN(CCc3ccccc3OC)C3CS(=O)(=O)CC32)cc1 (stereo not drawn)	none
O=C(CCCn1c(SCc2cccc([N+](=O)[O-])c2)nc2ccccc2c1=O)N1CCCC1	GluA2 TARP mod active
Nc1sc(SCC(=O)Nc2ccc3c(c2)OCO3)nc1-c1ccccc1	none
COc1ccc(OC)c(S(=O)(=O)Nc2ccc3c(c2)CCCN3S(=O)(=O)c2ccccc2)c1	none (no result: GIRK2 activator)
COc1ccc(S(=O)(=O)NCc2ccccc2)cc1N(C)S(=O)(=O)c1ccc(Cl)cc1	GluA2 TARP mod active (no result: GIRK2 activator)
O=C(Cc1cc(-c2ccc3c(c2)OCO3)on1)NCc1cccs1	none
CN(C)C(CNC(=O)C(=O)Nc1ccc2c(c1)OCO2)c1ccco1 (stereo not drawn)	none
O=C(NCC(O)(c1ccccc1)C(F)(F)F)c1cccc(C(F)(F)F)c1 (stereo not drawn)	GluA2 TARP mod active
O=C(Nc1ccc2ncsc2c1)c1ccc(S(=O)(=O)N2CCOCC2)cc1	none
CCOC(=O)c1sc(NC(=O)CSc2nnc(CSc3nc(N)cc(N)n3)n2C)nc1C	none (no result: GIRK2 activator)
CC(C)(C)C(=O)Nc1sc2c(c1C#N)CCN(Cc1ccccc1)C2	GluA2 TARP mod active
COc1cc(/C=C/C(=O)Nc2nnc(-c3ccn(C)n3)o2)cc(OC)c1OC	GluA2 TARP mod active
CCn1ccc(C(=O)Nc2sc3c(c2-c2nc4ccccc4s2)CCN(C)C3)n1	GluA2 TARP mod active (no result: GIRK2 activator)
CNS(=O)(=O)c1ccc(C(=O)Nc2cccc(C(F)(F)F)c2)o1	GluA2 TARP mod active
CN(C)S(=O)(=O)N1CCC(COCc2ccc(Cl)cc2)CC1	GluA2 TARP mod active
Cc1ccc(Cl)c2sc(N(CCCn3ccnc3)C(=O)c3cccs3)nc12	GluA2 TARP mod active
CC(=O)N1CCc2c(sc(NC(=O)c3cc(C)no3)c2C#N)C1	none
O=C(Nc1cccc(F)c1)c1ccc2c(c1)CC(c1ccc(Cl)cc1)OC2=O (stereo not drawn)	none (no result: GIRK2 activator)
O=C(Nc1nc2ccccc2s1)c1ccc(=O)n(Cc2cccc([N+](=O)[O-])c2)c1	none
CCn1nc(C)cc1C(=O)N(CCCN(C)C)c1nc2c(OC)ccc(Cl)c2s1	none
CCCCCOc1cccc(C(=O)Nc2nnc(-c3ccnn3C(C)C)o2)c1	none
CC1Cc2cc(-c3cc(CC(=O)NC4CCCC4)no3)ccc2O1 (stereo not drawn)	GluA2 TARP mod active
COCCn1c(SCc2ccccc2)nnc1-c1cn(C)nc1OC	none
CCc1nc2ccccc2n1Cc1ccccc1OC	none
COc1cc(OC)cc(C(=O)Nc2nnc(-c3ccc(C)cc3C)o2)c1	GluA2 TARP mod active (no result: GIRK2 activator)
O=C(NCC1CCN(C(=O)c2cc3ccccc3o2)CC1)c1cc(Cl)ccc1Cl	none
O=C(CSc1nccn(-c2ccc(F)cc2)c1=O)Nc1ccc(F)cc1	none (no result: GIRK2 activator)
COC(=O)c1scc(-c2ccc(C)cc2)c1S(=O)(=O)Nc1ccc(OC)c(OC)c1	none
Cc1cc(NC(=O)c2cccc3ccccc23)n(-c2nc3c(cnn3-c3ccc(F)cc3)c(=O)[nH]2)n1	none (no result: GluA2 TARP mod)
Cc1cc(C(=O)Nc2sc3c(c2-c2nc4ccccc4s2)CCN(Cc2ccccc2)C3)on1	GluA2 TARP mod active (no result: GIRK2 activator)
CCCN1C(=O)CCc2cc(NC(=O)Cc3ccc(OC)c(OC)c3)ccc21	none
Cn1nnc2c(N3CCN(C(=O)C4CC(=O)N(c5ccccc5)C4)CC3)ncnc21 (stereo not drawn)	none
O=C1CC(NC(=O)C2(c3ccc(Cl)cc3)CCCC2)CN1 (stereo not drawn)	none (no result: GluA2 TARP mod)
COc1ccc(-c2csc(NC(=O)c3ccc(SC(C)C)cc3)n2)c(OC)c1	GluA2 TARP mod active (no result: GIRK2 activator)
O=C(c1ccc(S(=O)(=O)N2CCOCC2)cc1)N(C(=O)N1CCCCC1)c1cccc(Cl)c1	GluA2 TARP mod active
CCOc1ccc(S(=O)(=O)NCC2CCN(C3CCCC3)CC2)cc1C	GluA2 TARP mod active
O=C(NCCCn1cccc1)c1c(F)cccc1F	GluA2 TARP mod active
COc1ccc(S(=O)(=O)NCc2ccccc2)cc1N(C)S(C)(=O)=O	none (no result: GIRK2 activator)
COc1ccc(Cl)cc1NC(=O)NCC1CCN(C(=O)Nc2ccc(F)cc2)CC1	none
O=C(c1ccco1)N(CCN1CCOCC1)c1nc2ccc(Cl)cc2s1	GluA2 TARP mod active (no result: GIRK2 activator)
Cc1ccccc1NC(=O)NCCc1csc(-c2ccc(Cl)cc2)n1	none
COc1ccc(Nc2cc(C)nc(N3CCN(C(=O)C4CCCC4)CC3)n2)cc1	GluA2 TARP mod active
Cc1ccc(OCC(=O)Nc2ccc3c(c2)N(CCC(C)C)C(=O)C(C)(C)CO3)cc1	GluA2 TARP mod active (no result: GIRK2 activator)
Cc1cc(C)c2sc(NC(=O)c3ccnn3C)nc2c1	none (no result: GluA2 TARP mod)
O=C(NCc1ccsc1)C1CCCCC1	GluA2 TARP mod active
Nc1nc(SCC(=O)Nc2ccccc2)ncc1S(=O)(=O)c1ccc(Cl)s1	GluA2 TARP mod active
COc1ccc(NC(=O)CCn2cncn2)cc1	none

Screening results (PubChem)
